FBA Mtb inh: inhibits M. tuberculosis FBA enzyme; P9WQA3; purified M. tuberculosis FBA, fluorescence read-out; inhibition, % at 1 µM; 360,000 tested, 2.3% active; AID 588726
Target sequence (P9WQA3 whole entry, looked up): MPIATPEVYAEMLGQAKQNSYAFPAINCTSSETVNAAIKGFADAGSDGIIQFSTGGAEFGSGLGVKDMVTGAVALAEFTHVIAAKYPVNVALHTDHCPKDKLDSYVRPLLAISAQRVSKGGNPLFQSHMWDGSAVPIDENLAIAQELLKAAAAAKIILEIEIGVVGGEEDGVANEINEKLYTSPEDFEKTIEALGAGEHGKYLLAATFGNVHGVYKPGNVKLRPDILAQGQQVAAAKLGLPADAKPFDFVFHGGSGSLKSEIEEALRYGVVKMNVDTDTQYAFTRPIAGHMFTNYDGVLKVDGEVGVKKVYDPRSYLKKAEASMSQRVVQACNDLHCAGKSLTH
GDH-TPI counter-1: GDH-TPI coupled enzyme inhibition counter-screen | GDH-TPI coupled enzyme counterscreen, NADH absorbance | inhibition, % at 4.8 µM | 360,000 tested, 1.2% active; in the data active means inhibition above about 30%
BioA inh: inhibitors of Mycobacterium tuberculosis BioA enzyme | purified M. tuberculosis BioA enzyme, plate reader | inhibition, % at 9.99 µM | AID 602481 | 360,000 tested, 0.096% active; in the data active means inhibition above about 40%
BH1578 lux ind: quorum light induction in luxS cqsA deficient V. cholerae | V. cholerae BH1578 lux reporter, luminescence, 6 h | activation, % at 18.7 µM | 350,000 tested, 0.16% active | AID 588436; in the data active means activation mostly above about 9.7%, no sharp cut-off
Mtb FBA confirm: Mtb FBA inhibition, confirmed; purified M. tuberculosis FBA, fluorescence read-out; shares compounds with FBA Mtb inh; AID 651616; inhibition, % at 1 µM; 5,600 tested, 78% active
GDH-TPI counter-2: GDH-TPI inhibition counter-screen for FBA inhibitors; inhibition, % at 1 µM; 5,600 tested, 81% active; GDH-TPI coupled enzyme counterscreen, fluorescence; shares compounds with FBA Mtb inh; in the data active means inhibition above about 10%
GDH-TPI dose: inhibits GDH-TPI coupling enzymes in dose response | shares compounds with FBA Mtb inh | GDH-TPI coupled enzyme assay, fluorescence, artifact counterscreen | IC50, µM | 170 tested, 79% active | AID 652145; call rule not given here
Of the large screens only hits and unclear results are named; the others gave an inactive call (follow-up assays come after a bar, where shown). Compounds with a hit are over-represented: about 3% of the library has one in this group of screens. Unless noted, no stated cut-off is given here; in the data, active means inhibition above about 27%; inactive means the rest.

O=C(CCc1ccccc1)NNC(=O)c1cc(Cl)ccc1O	FBA Mtb inh 35 | Mtb FBA confirm inactive | GDH-TPI counter-2 inactive
C[C@H]1CCCCO[C@@H](CN(C)C(=O)Nc2ccc3c(c2)OCO3)[C@@H](C)CN([C@@H](C)CO)C(=O)c2cc(NC(=O)Nc3ccc(C(F)(F)F)cc3)ccc2O1	none (no result: FBA Mtb inh, GDH-TPI counter-1, BH1578 lux ind)
COc1cc(C(=O)N2CCN(C(=O)C3CCCO3)CC2)cc(OC)c1OC (stereo unspecified)	none
CCNC(=O)Nc1ccc2c(c1)C(=O)N(C)[C@H]1CC[C@@H](CC(=O)NCc3ccccc3F)O[C@H]1CO2	none (no result: FBA Mtb inh, GDH-TPI counter-1, BH1578 lux ind)
c1coc(C2Nc3ccccc3-c3nc4ccccc4n32)c1 (stereo unspecified)	FBA Mtb inh 101 | Mtb FBA confirm 153 | GDH-TPI counter-2 120
Clc1nc(Oc2ccccc2)nc(-c2cn(-c3ccccc3)c3ccccc23)n1	FBA Mtb inh 56 (no result: BioA inh) | Mtb FBA confirm 45 | GDH-TPI counter-2 40
Nc1cc(Cl)ccc1C(=O)OCC(=O)NC1CCS(=O)(=O)C1 (stereo unspecified)	FBA Mtb inh 52 | Mtb FBA confirm 170 | GDH-TPI counter-2 158
C[C@@H]1CCCCO[C@@H](CN(C)S(=O)(=O)c2ccccc2)[C@@H](C)CN([C@@H](C)CO)C(=O)c2cc(NC(=O)CCC(F)(F)F)ccc2O1	none (no result: FBA Mtb inh, GDH-TPI counter-1, BH1578 lux ind)
COc1ccc(C=C(C#N)c2ccc(OC)cc2)cc1	none
COCCNC(=O)Nc1ccc2nc(-c3cccs3)c(-c3cccs3)nc2c1	none
CN(C)c1ccc(-c2ccnc3c2CC(C)(C(=O)NCc2cccc(Cl)c2)O3)cc1 (stereo unspecified)	FBA Mtb inh 61.7 | Mtb FBA confirm 57.9 | GDH-TPI counter-2 38.6
CCNC(=O)[C@H]1[C@H](CO)[C@H]2Cn3c(cccc3=O)[C@@H]1N2C(=O)C1CCC1	none (no result: FBA Mtb inh, GDH-TPI counter-1, BH1578 lux ind)
C[C@H](O)[C@@H]1C(=O)N2CCc3c([nH]c4ccccc34)[C@@H]2C[C@@H]1N(C)C(=O)c1ccco1	FBA Mtb inh 67 (no result: GDH-TPI counter-1, BH1578 lux ind) | Mtb FBA confirm 144 | GDH-TPI counter-2 132
Cc1ccc(-c2cc(C(F)(F)F)c(C#N)c(SCCC#N)n2)o1	FBA Mtb inh 31 | Mtb FBA confirm 159 | GDH-TPI counter-2 153
CC(C)C(=O)Nc1sc2c(c1-c1nc3ccccc3[nH]1)CCCC2	FBA Mtb inh 43 (no result: BioA inh) | Mtb FBA confirm active | GDH-TPI counter-2 182
Nc1ncnc2oc(-c3ccco3)c(-c3ccco3)c12	FBA Mtb inh 31 | Mtb FBA confirm active | GDH-TPI counter-2 143
CCS(=O)(=O)Nc1ccc2c(c1)C(=O)N(C)[C@H]1CC[C@@H](CC(=O)N3CCOCC3)O[C@H]1CO2	none (no result: FBA Mtb inh, GDH-TPI counter-1, BH1578 lux ind)
Cc1cc(=O)oc2cc(OCC(=O)N3CCCC3)ccc12	FBA Mtb inh 41 | Mtb FBA confirm inactive | GDH-TPI counter-2 inactive | GDH-TPI dose 5.3
C=CCc1cccc(C=Nc2cccn3cc(-c4ccccc4)nc23)c1O	FBA Mtb inh 39.2 (no result: BioA inh) | Mtb FBA confirm active | GDH-TPI counter-2 175.9
CCc1ccc(-c2cc(C)no2)cc1S(=O)(=O)Nc1ccc(C)cn1	FBA Mtb inh 31 | Mtb FBA confirm inactive | GDH-TPI counter-2 inactive
Cc1c(CCC(=O)N2CCC(C(=O)O)CC2)c(=O)oc2cc3oc4c(c3cc12)CCCC4	none
CN(C(=O)C(C)(C)C)[C@H]1C[C@H]2c3[nH]c4ccccc4c3CCN2C(=O)[C@H]1CO	FBA Mtb inh 79 | Mtb FBA confirm active | GDH-TPI counter-2 active
O=C(Nc1cccc(Cl)c1)N[C@H]1CC[C@H](CCNC(=O)C2CCCCC2)O[C@@H]1CO	none (no result: FBA Mtb inh, GDH-TPI counter-1, BH1578 lux ind)
C[C@@H]1CN([C@@H](C)CO)C(=O)Cc2cc(NC(=O)Nc3ccccc3)ccc2O[C@H]1CN(C)Cc1ccc2c(c1)OCO2	none (no result: FBA Mtb inh, GDH-TPI counter-1, BH1578 lux ind)
CN(C)c1ccc(-c2ccnc3c2CC(C)(C(=O)NCC2CCOCC2)O3)cc1 (stereo unspecified)	FBA Mtb inh 47.7 | Mtb FBA confirm 113.6 | GDH-TPI counter-2 97.6
CCc1cc(=O)oc2cc(C)cc(OC(C)C(=O)NCc3ccccn3)c12 (stereo unspecified)	FBA Mtb inh 50 | Mtb FBA confirm 66 | GDH-TPI counter-2 48
CCOCc1cc(C)[nH]c(=O)c1C#N	FBA Mtb inh 68 | Mtb FBA confirm 175 | GDH-TPI counter-2 148
C[C@@H]1CN([C@@H](C)CO)C(=O)Cc2cc(NS(=O)(=O)c3ccc(F)cc3)ccc2O[C@H]1CN(C)S(C)(=O)=O	none (no result: FBA Mtb inh, GDH-TPI counter-1, BH1578 lux ind)
CCn1c(=N)c(S(=O)(=O)c2ccccc2)cc2c(=O)n3ccccc3nc21	none (no result: BioA inh)
C[C@H](NC(=O)N(C)C[C@H]1OCc2ccccc2-c2c(n(C)c3ccccc23)C(=O)N([C@@H](C)CO)C[C@H]1C)c1ccccc1	none (no result: FBA Mtb inh, GDH-TPI counter-1, BH1578 lux ind)
C/C=C/c1cnc2c(c1)C(=O)N([C@H](C)CO)C[C@@H](C)[C@H](CN(C)C(=O)Nc1c(C)noc1C)O2	none (no result: FBA Mtb inh, GDH-TPI counter-1, BH1578 lux ind)
Cn1c2ccccc2c(=O)c2cc(C#CC3=CCCCC3)ccc21	FBA Mtb inh 86 | Mtb FBA confirm 151 | GDH-TPI counter-2 113
O=C(N[C@H]1C=C[C@@H](CC(=O)N2CCc3ccccc3C2)O[C@H]1CO)C1CC1	none (no result: FBA Mtb inh, GDH-TPI counter-1, BH1578 lux ind)
Cc1ccc(-c2cnc3c(c2)C(=O)N([C@H](C)CO)C[C@H](C)[C@H](CN(C)C(=O)c2ccc(F)cc2)O3)cc1	none (no result: FBA Mtb inh, GDH-TPI counter-1, BH1578 lux ind)
Cc1ccc2nc(-c3ccc(NC(=O)COC(=O)c4cncc(Br)c4)cc3)sc2c1	FBA Mtb inh 40 (no result: BioA inh) | Mtb FBA confirm 33 | GDH-TPI counter-2 26
O=C(Nc1ccccc1F)N[C@H]1CC[C@@H](CCNS(=O)(=O)c2ccccc2)O[C@@H]1CO	none (no result: FBA Mtb inh, GDH-TPI counter-1, BH1578 lux ind)
CCOC(=O)CSc1nc(C)c2cc(OC)ccc2n1	FBA Mtb inh 49 | Mtb FBA confirm 64 | GDH-TPI counter-2 36
O=S(=O)(N[C@H]1CC[C@@H](CCn2cc(-c3cccc(F)c3)nn2)O[C@@H]1CO)c1ccccc1	none (no result: FBA Mtb inh, GDH-TPI counter-1, BH1578 lux ind)
O=C(NCc1ccco1)/C(=C/C=C/c1ccccc1)NC(=O)c1ccco1	none (no result: BioA inh)
COc1cc2nc(N3CCN(C(=O)[C@H]4COc5ccccc5O4)CC3)nc(N)c2cc1OC	FBA Mtb inh 82 | Mtb FBA confirm 63 | GDH-TPI counter-2 38
c1ccc2oc(-c3ccc4nc[nH]c4c3)nc2c1	FBA Mtb inh 60 | Mtb FBA confirm active | GDH-TPI counter-2 169
COCCNC(=O)c1cc2c(-c3ccc(Cl)cc3)nn(C)c2s1	FBA Mtb inh 79 | Mtb FBA confirm 69 | GDH-TPI counter-2 54
COc1ccccc1OCC(=O)O	none
COCCNC(=O)c1cn(CCOC)c(=O)c2c1c1ccccc1n2C	FBA Mtb inh 27.4 | Mtb FBA confirm 133.6 | GDH-TPI counter-2 104.1
Cc1ccc(NS(=O)(=O)c2cc(-c3cc(C)no3)ccc2C(C)C)nc1	FBA Mtb inh 37 | Mtb FBA confirm 29 | GDH-TPI counter-2 24
COCCNc1nc(N)c([N+](=O)[O-])c(NC2CCCCC2)n1	none
COCCNC(=O)[C@H]1[C@H](CO)[C@H]2Cn3c(ccc(-c4ccc(F)cc4)c3=O)[C@@H]1N2C	none (no result: FBA Mtb inh, GDH-TPI counter-1, BH1578 lux ind)
O=C(CCN1C(=O)/C(=C/c2ccc(F)cc2)SC1=S)NC1C=CS(=O)(=O)C1 (stereo unspecified)	none

Screening data as filed in PubChem.
